TEAD-YAP block: TEAD-YAP interaction inhibition, primary screen, TEAD-YAP interaction inhibitor project, luminescence, HEK-TIYL cells; TEAD-Gal4/YAP UAS-luciferase luminescence; hit rate 1.4% among 640,000; inhibition, % at 9.12 µM; in the data active = inhibition above about 32%;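 also: 0% = median of test compound wells and 100% = reference inhibitor wells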
GPR151 ag: activators of human GPR151, primary screen, cell-based, PathHunter beta-arrestin, luminescence | AID 1508602, 2020 | hit rate 1% among 650,000 | PathHunter beta-arrestin GPR151 cells | activation, % at 11.2 µM | G-protein coupled receptor 151 (Homo sapiens), Q8TDV0; in the data active = activation above about 4.9%;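 also: 0% = median of compound wells and 100% = cells with positive control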
Target sequence (Q8TDV0 whole entry, looked up): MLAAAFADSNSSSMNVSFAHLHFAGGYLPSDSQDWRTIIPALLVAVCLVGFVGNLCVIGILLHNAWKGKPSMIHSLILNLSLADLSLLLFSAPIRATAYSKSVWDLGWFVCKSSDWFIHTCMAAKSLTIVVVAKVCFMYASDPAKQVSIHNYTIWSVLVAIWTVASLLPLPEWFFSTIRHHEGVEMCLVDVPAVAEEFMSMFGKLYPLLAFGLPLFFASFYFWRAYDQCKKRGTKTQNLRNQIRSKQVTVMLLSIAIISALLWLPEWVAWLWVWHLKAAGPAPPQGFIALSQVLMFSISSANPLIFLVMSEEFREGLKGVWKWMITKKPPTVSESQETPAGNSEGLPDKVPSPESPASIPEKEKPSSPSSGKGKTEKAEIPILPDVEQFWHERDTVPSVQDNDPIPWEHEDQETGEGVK
FBW7 activator: FBW7 E3 ligase activators, primary screen, biochemical, AlphaScreen, human. F-box/WD repeat-containing protein 7 (Homo sapiens), Q969H0. AlphaScreen FBW7–phospho-cyclin E peptide binding, activator screen. normalized activity (activation), % at 26.1 µM. hit rate 0.13% among 650,000; in the data active = normalized activity above about 1.9%;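 also: purified mutant Fbw7 with reduced substrate affinity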
MITF primary: MITF inhibitors, primary screen, biochemical, AlphaScreen, human. Microphthalmia-associated transcription factor (Homo sapiens), O75030. AlphaScreen MITF homodimerization, bead proximity signal. inhibition, % at 2.6 µM. hit rate 0.91% among 650,000. AID 1259374, 2018; in the data active = inhibition above about 50%;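 also: 0% = vehicle wells with protein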
GPR151 confirm: GPR151 activators, triplicate retest, confirmation, cell-based, PathHunter beta-arrestin, luminescence; shares compounds with GPR151 ag; GPR151 PathHunter beta-arrestin cells, 90 min; % of EA-reagent control over plate median; activation, % at 11.2 µM; 6,700 tested, under 10 active; AID 1508609, 2020;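 active = mean percent activation across replicates above the confirmation screen cutoff of 4.91%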
GPR119 counter: GPR119 activators in beta-arrestin cells, counter-screen for GPR151 activator project, cell-based, PathHunter beta-arrestin, luminescence, triplicate | shares compounds with GPR151 ag | 90 min; 0 = compound-well median, 100 = enzyme-acceptor control | activation, % at 11.2 µM | hit rate 0.3% among 6,700;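 active = mean percent activation in the counterscreen above 29.09%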;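 also: counterscreen on off-target GPR119 to flag nonselective hits from the GPR151 activator screen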
Numbers without * were called inactive; . = no result given; ! = a repeat was not active. An excerpt weighted towards active compounds, which were near 3.4% of everything screened.

SMILES	TEAD-YAP block	GPR151 ag	FBW7 activator	MITF primary	GPR151 confirm	GPR119 counter
Cc1c(NC(=O)Nc2ccccn2)sc2nc3n(c(=O)c12)CCC(C)CC3 (stereo unspecified)	-2	1	0	-8	.	.
Cc1ccc(CNC(=O)Cc2ccc(Cl)cc2)cc1	-12	8.4*	0	1	0	-2
Cc1cccc2cc(-c3nc4ccccc4[nH]3)c(=O)oc12	-43	0	0	12	.	.
CCSc1nnc(NC(=O)COc2ccc(Cl)cc2Cl)s1	3	7.2*	0	-8	1	4
Cc1ccc(OCCCCn2cnc3ccccc3c2=O)cc1	2	5.5*	0	10	0	-4
Cc1sc(NC(=O)CCOc2ccccc2)c(C#N)c1C	6	6.9*	0	-5	-1	4
CCc1ccccc1NC(=O)CCCC(=O)OCC(=O)c1ccc([N+](=O)[O-])cc1	-5	5.5*	0	7	1	-6
COc1ccccc1NC(=O)C1=C(C)NC(SCC(=O)c2ccc(F)cc2)=C(C#N)C1c1ccco1 (stereo unspecified)	-16	-1	1	3	.	.
Cc1ccc(C2Nc3ccccc3NC3=C2C(=O)CC(C)(C)C3)o1 (stereo unspecified)	-2	-1	0	-10	.	.
O=C(O)c1n[nH]c2c1CCC2	-1	2	0	3	.	.
O=C(Nc1nc(-c2ccccc2)c(C(=O)c2ccccc2)s1)c1ccccc1[N+](=O)[O-]	14	5.0*	0	2	1	9
OCc1ccc(OCc2cccc(F)c2)c(Cl)c1	-35	-2	0	-6	.	.
CN1CCN(C(c2ccccc2)c2ccc(Cl)cc2)CC1 (stereo unspecified)	-4	6.4*!	0	11	0	-5
COc1ccccc1C(C(=O)NC(C)(C)C)N(Cc1ccccc1)C(=O)c1csnn1 (stereo unspecified)	2	1	0	-13	.	.
Cc1cc(NC(=O)COC(=O)CC2CCCCC2)no1	-3	5.0*	0	16	1	5
CC(C)NC(=O)C(=O)NNC(=O)c1ccc(C(C)(C)C)cc1	-6	5.7*	0	-4	-1	-1
Cc1noc(C)c1COc1cccc(C(=O)OCC(=O)Nc2sccc2C(N)=O)c1	-5	1	0	-13	.	.
CCOC(=O)C1=C(C)C(C(=O)OCC)(C(=O)OCC)NC(C)=C1c1ccccc1	-1	-1	0	-24	.	.
Cc1cc2nc(-c3cc(NC(=O)c4cccnc4)ccc3Cl)oc2cc1C	-9	5.3*	0	-3	0	13
Cc1ccc(C(C)C)c(OCC(N)=O)c1	3	-1	0	11	.	.
Cc1ccc2c(c1)CC(c1nc3ccc(-c4cn[nH]c4)cc3c(=O)[nH]1)CO2 (stereo unspecified)	-10	-2	0	47	.	.
CC1=C(C(=O)OCCOc2ccccc2)C(c2ccccc2C(F)(F)F)C2=C(CCCC2=O)N1 (stereo unspecified)	-3	-1	0	3	.	.
O=C(CCNC(=O)OCc1ccccc1)NC1CCCCC1	7	1	1	17	.	.
CCC(=O)Nc1cccc(NC(=O)COc2ccc([N+](=O)[O-])cc2)c1	3	12*	0	8	0	-2
c1ccc(-n2nnnc2CSc2nc3ccccc3o2)cc1	6	6.6*	0	-6	0	2
SMILES	TEAD-YAP block	GPR151 ag	FBW7 activator	MITF primary	GPR151 confirm	GPR119 counter
COc1ccc2cccc(NC(=O)Cn3ccc4ccccc43)c2n1	-4	1	0	1	.	.
O=C1C(=O)N(CCc2ccccc2)c2ccc(Br)cc21	27	1	0	17	.	.
COc1ccc(C(=O)c2sc3nc(C)cc(C)c3c2N)c(OC)c1	-5	7.0*	2	2	0	8
COc1ccc(C[C@@H]2NC(=O)[C@H]3CN(CC4CCCCC4)CCN3C2=O)cc1	-9	-1	0	2	.	.
COc1ccc(/C=N/Nc2nnc(C)c(=O)[nH]2)cc1	-5	-1	0	-11	.	.
N#Cc1cc([N+](=O)[O-])ccc1NC(=O)COC(=O)C1CC1	3	1	0	9	.	.
O=C1CC(c2ccccc2[N+](=O)[O-])c2ccc3c(O)cccc3c2N1 (stereo unspecified)	6	5.3*	0	-4	0	2
Cc1ccccc1NC(=O)CN(c1ccc(Cl)cc1C)S(C)(=O)=O	-3	5.3*	0	1	1	14
O=C(c1ccccc1)c1ccc(N2CCN(C(=O)c3c(F)cccc3F)CC2)c(F)c1	-1	0	0	-4	.	.
Cc1c(Cl)cccc1NC(=O)CN1CCC(NC(=O)C2CCCCC2)CC1	-9	8.4*	0	-4	1	14
O=C(Nc1ccc2c3c(cccc13)CC2)c1ccc(-c2ccc(Cl)cc2)o1	-6	5.1*	0	14	-1	-4
O=C(CN1C(=O)[C@H]2CCCN2C(=O)c2ccccc21)Nc1cccc2ccccc12	-2	6.8*	0	-12	1	1
O=C1CSC(c2ccc(Cl)cc2)N1Cc1cn2ccccc2n1 (stereo unspecified)	5	5.0*	0	-8	0	-2
CCc1ccc(CN2CCC3(CCC(CNC(=O)C(C)C)O3)CC2)cc1 (stereo unspecified)	-6	0	0	-4	.	.
COc1ccc(-c2oc3c(CC=C(C)C)c(O[C@@H]4O[C@H](CO)[C@@H](O)[C@H](O)[C@H]4O)cc(O)c3c(=O)c2O[C@@H]2O[C@@H](C)[C@H](O)[C@@H](O)[C@H]2O)cc1	0	6.8*!	0	-4	0	-8
CCn1c(C(=O)O)c(CNC2CCCC2)c2ccc(C)cc21	-2	8.4*	0	6	0	4
CC(=O)Nc1ccc2nc(NC(=O)C3CCCCC3)sc2c1	1	1	0	13	.	.
CCCNC(=O)Cn1ncc2c(C)n(Cc3ccc(C)cc3)c(C)c2c1=O	-9	0	0	5	.	.
Cc1sc(N=C(N)N)nc1-c1ccc2c(c1)CCN2C(=O)C1CCCCC1	5	5.1*	0	6	0	-1
COc1ccc(CNCC2CCCO2)c(OC)c1OC (stereo unspecified)	5	5.9*	0	6	0	7
CC1(C)CC2(CCO1)OC(=O)CC2C(=O)NCc1ccccc1 (stereo unspecified)	-5	5.6*	0	-10	0	6
Cc1nc(CSc2nc3c(sc(=S)n3-c3ccccc3C)c(=O)n2-c2ccccc2)cs1	5	0	0	-3	.	.

Screening data: PubChem, The Scripps Research Institute Molecular Screening Center
